Source: article PMC12136788
In all, about 24,000 sequences were measured (“enrichment r”: median about 0.99, highest 2% from about 3.7 on). Not all results are given here.

T1: UNK ZnF1-3 (human, UniProt Q9C0B0 31-174)
T1 sequence: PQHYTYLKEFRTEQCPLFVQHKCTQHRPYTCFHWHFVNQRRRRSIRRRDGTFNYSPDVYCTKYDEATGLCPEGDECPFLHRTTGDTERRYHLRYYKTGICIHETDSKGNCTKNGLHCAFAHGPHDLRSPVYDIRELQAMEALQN

B1: chr17:73774127:73774128:-_ENSG00000132475_ENST00000254810|hu_mus|motif|central (ssRNA)
RNA: GGGAGUUCUACAGUCCGACGAUCUGACAAGACUCCCCACCACUUGUGAAUGUAAAACAUUUAAUUUAAAAAUGUUGAACACGGCAAUAUAUAAAAUAGCUAUUAUAAAUGCACAUAGUGUAUUCUAUAGCUGCCAGGUUUACUCAACAGAGGAUUGAGCAUCA
B2: chr9:95013113:95013114:-_ENSG00000196305_ENST00000443024|hu_hu|hu_hu_hu_mus_False|68_108 (ssRNA)
RNA: GGGAGUUCUACAGUCCGACGAUCCUCAGUGAGAAAAGGCGUGUAAGGGGCCAUCAGUCUGCACAGAGAAAGCAGAACACUGAACAGUGUCUCCAGAGCCAUGACACAGUCUUCCACCCCACUCUCACCCUUUAACCUCCUCCUCAACAGAGGAUUGAGCAUCA
B3: chr8:41367971:41367972:+_ENSG00000147533_ENST00000520817|hu_hu|motif|central (ssRNA)
RNA: GGGAGUUCUACAGUCCGACGAUCAAUAUACAGUAUUAUUCCUAUCAAAUUUUUUUCUCAUAAGUUAUAUUUAUAACAAAACGGUAAUUAAAAUAUUUUUUAUACCUGCUUAUUCCAUAUCCAGGGACACAGCGGGAACAUUUACAACAGAGGAUUGAGCAUCA
B4: chr4:4237396:4237397:-_ENSG00000132406_ENST00000382753|hu_hu|motif|central (ssRNA)
RNA: GGGAGUUCUACAGUCCGACGAUCUAAAACUUCACAUUAGGAAAUGCUAAAAACCCAGUAAUGUACAUAAUGAUAAAAUCGGAAGUGAUGAGAAAACAUAAAAUAUUUUCAUUUGGUCCUGUCACCUAACAAAACUAUCAUAAACAACAGAGGAUUGAGCAUCA
B5: chr18:77696836:77696837:-_ENSMUSG00000025427_ENSMUST00000026494|mus_hu|FALSE|FALSE (ssRNA)
RNA: GGGAGUUCUACAGUCCGACGAUCCCUCAGAGGAUACCGGCUGGGUGGGCUGAGGUUGUGGGAGGAGCGAGGGAGGAGGAAAGGCAGGUUCAUGAUGGAGAGGCAGGGUUGUGGUGGGGGCGGGGGGGUGCCAAGUGUAGCAAGCAACAGAGGAUUGAGCAUCA
B6: chr8:35901500:35901501:-_ENSMUSG00000031529_ENSMUST00000033929|mus_mus|FALSE|FALSE (ssRNA)
RNA: GGGAGUUCUACAGUCCGACGAUCUAUAUAACAUGAUCUGUCUUUGUGUGUGGGACAGCCUGUUCCUCCUCCAAUUCCAUAAACAUACUGAUUGCUUUUUGAGGAGUUUUCAGCAAAGUAAAUUCCAGCUCCAAACAUCCCUCCCAACAGAGGAUUGAGCAUCA
B7: chr2:9728443:9728444:-_ENSG00000134308_ENST00000238081|hu_mus|motif|central (ssRNA)
RNA: GGGAGUUCUACAGUCCGACGAUCCUGCAUCUCCUUCUUGCUUAUAUCAAACGCCUCUUGGUAGGCUCCUUGGGAAUUUUCGGUUGUUUGUUUUCGAUCAUCGCCACAAGCUACUUCAGCAAGAUACCGGAAAUAAUCUCCCUUCAACAGAGGAUUGAGCAUCA
B8: 30602309_30602429_1961_3pUTR_ENSG00000107951_ENST00000263063|human|control|control (ssRNA)
RNA: GGGAGUUCUACAGUCCGACGAUCCGCCACACUCCACAGCUGAUGUUUUAAUAAAGUGCCACUGAGUAUCAGACUGAUCAAACUGAAAACAUCCCAGAACUUCAGACCAGGUUAAGGGGGCCAAUGAGAAGAUCAUGAAAAGUGCAACAGAGGAUUGAGCAUCA
B9: chr4:42003652:42003653:+_ENSG00000014824_ENST00000513699|hu_hu|motif|central (ssRNA)
RNA: GGGAGUUCUACAGUCCGACGAUCGGUACCAAUAUAUGGAUGACUACAGGGAACCAUGUUUGAAAAGCUUCCAAAUGUCACGGAAUUCUGCCACUCCUGGCGGUCGCUGGGAUUACAGGCCGCCGCCCUGCAUCGCAGACGGAGCAACAGAGGAUUGAGCAUCA
B10: 22790091_22790211_509_ncRNA_ENSMUSG00000026784_ENSMUST00000139472|mouse|control|control (ssRNA)
RNA: GGGAGUUCUACAGUCCGACGAUCAUGACUGGAGUUUGAUGAAGAAAGAACUGACUACUCAGACACCUGUCUCCCCACCGUGUGUGACACACACUAUAAGUCCCUCAGUAAUGAUGACAAUGUCUUGUAUCCUCUUCAUUUUUACAACAGAGGAUUGAGCAUCA
B11: chr2:202488911:202488912:-_ENSG00000155755_ENST00000286196|hu_mus|hu_hu_hu_mus_False|88_98 (ssRNA)
RNA: GGGAGUUCUACAGUCCGACGAUCAUUGAAACAUUUUCAUAAUAUUGAGAGAUGUUUUCAGCAUUAUGUAACAAAAGCUCAAUUGUAAAUACAUGUAUCUUAUAAAAAUACACUUAAAAACACGAGUGGGGAGCGCAGGCGCCACAACAGAGGAUUGAGCAUCA
B12: chr16:94690476:94690477:+_ENSMUSG00000040785_ENSMUST00000117648|mus_mus|motif|central (ssRNA)
RNA: GGGAGUUCUACAGUCCGACGAUCAGAAAUGUAAUGUAUUCAAGGUUCACAUGUCUGUAUUUGCCACUGCCUACAGGUCACGGAAAAUACCUAGUUUUUGAAUAGUUUCUAAUACAGUUAGCUUGUUUUCAGGCCACAUUACAACAACAGAGGAUUGAGCAUCA
B13: chr13:90237973:90237974:+_ENSMUSG00000012422_ENSMUST00000161568|mus_hu|FALSE|FALSE (ssRNA)
RNA: GGGAGUUCUACAGUCCGACGAUCAAGCACAGGUACAUAUAAGCAGCAAGAUUACAGUCAAUAGACUCUGAAAAUUGAAAAUGGCAGACAUAGCGAGGCCGGCGAUGCCGCAGCCACAUCACCCUUCCGGGGCUCAGGCGGAAGCAACAGAGGAUUGAGCAUCA
B14: chr1:163112212:163112213:-_ENSG00000143248_ENST00000313961|hu_hu|hu_hu_hu_mus_False|1_58 (ssRNA)
RNA: GGGAGUUCUACAGUCCGACGAUCUUUUAUUAUCAGUAAGAGUGAGUUACAUACUAGGCAAAGUAUUGGAUACAAUAUUCUAAAGAUAAACACUAUUGGUCCAGAAUUUAAAACUUUAUGAGCGAAGUGCUGGCACAGGAUUUACAACAGAGGAUUGAGCAUCA
B15: chr7:7679991:7679992:-_ENSG00000106399_ENST00000396682|hu_hu|hu_hu_hu_mus_False|48_88 (ssRNA)
RNA: GGGAGUUCUACAGUCCGACGAUCUGGGAUGAAUCUUUUCCAGCUUCCCUACGAAGCACACGGGCCGGUCGAUAUACUGUGGUAACAUGCCGGCGUUGACGCGCGCUUUGGGGAGCUGCAUUAUGUCCUCCAUGAUUCUGCCGCCAACAGAGGAUUGAGCAUCA
B16: chr9:56909451:56909452:+_ENSMUSG00000032290_ENSMUST00000034832|mus_hu|motif|central (ssRNA)
RNA: GGGAGUUCUACAGUCCGACGAUCCAUAAGUGCACACACACACACACACAGAAUGACAGAAAGGACUGGAAUACACGCCCGGCUUAUAAACGUGCUUGGCACUCAGGACGAUCUCUAGAAUAUGUAACUUGGUCAAGCUCUCUGCAACAGAGGAUUGAGCAUCA
B17: 62695852_62700603_289_3pUTR_ENSMUSG00000042211_ENSMUST00000048688|mouse|control|control (ssRNA)
RNA: GGGAGUUCUACAGUCCGACGAUCAGCUUCCGAGAGAGGCAUUCCAUGCACAUGAUGUCCUGUAGUGGCAGGUACCUGAAGAUAUGACAGAGCACUUCAUGUGACAGCUGGUUCAUGUAGUCCUUCUCUUCAUCGGCUGUCAUUCAACAGAGGAUUGAGCAUCA
B18: chr7:151048522:151048523:+_ENSG00000013374_ENST00000566856|hu_mus|hu_hu_hu_mus_True|58_78 (ssRNA)
RNA: GGGAGUUCUACAGUCCGACGAUCCUGUUUCUUAUUUAUUACGAUCUUGAUGUAAUUUUCUUGAAGUCCGAAAGUUUCAGCUAUUUUACACCUCAGGUCUCUACCAGUGACAUGCAAGCGGGUCUCCAACAAGCUUUUCUUAUCCAACAGAGGAUUGAGCAUCA
B19: chr14:78183846:78183847:+_ENSG00000119705_ENST00000557342|hu_hu|hu_hu_hu_mus_False|18_108 (ssRNA)
RNA: GGGAGUUCUACAGUCCGACGAUCUCUGUCUCAAAAAUCUUCAUCAGAUGUUUGAGCUCCGUGCAAAGCCUUUGCUCUUUGAGCUUGAACGUGGAUCUAUGGGAGGGAAAGCACUGUAUUUUCCUGUAAUUUUUUUUUUAAAGACAACAGAGGAUUGAGCAUCA
B20: chr1:220276048:220276049:+_ENSG00000067704_ENST00000302637|hu_hu|hu_hu_hu_mus_True|78_108 (ssRNA)
RNA: GGGAGUUCUACAGUCCGACGAUCGCAAACAGCUUCAUUGGCGGGAAUUGUCCAAGGUUGUGUGGUCCAAACUAAAACGCUAACAGGGGAUGAGGCAUCUGUAAGAGACUCCAACUUCGGAGGAGGUCUCAGGAGGGGGAAUCUCAACAGAGGAUUGAGCAUCA
B21: 27242051_27281840_773_CDS_ENSMUSG00000009621_ENSMUST00000056176|mouse|control|control (ssRNA)
RNA: GGGAGUUCUACAGUCCGACGAUCCAGCUCACUGUUUCUUAGUCCAAAUUUGUCAUGGCAGACUUUGAGGAAGGUGCGAAUAUUCUUCAGACACAAGAACUGGGACAUCUGCGGCCGGAAGUUGAUGUCCUUAAGGUCGAUGGACAACAGAGGAUUGAGCAUCA
B22: chr20:43533646:43533647:+_ENSG00000166913_ENST00000353703|hu_mus|FALSE|FALSE (ssRNA)
RNA: GGGAGUUCUACAGUCCGACGAUCGAAAUUCAGCGCCAGGCCGAGGCGAAUCGGGUGUGUAGGCUGCAUUUCUUUCUUGCUGAUUUCAAAUGCUUCUUGGUAAGCCUGCUGGGAGUUGGACACCGUGGUUUGUUUAUUUUCUCCCAACAGAGGAUUGAGCAUCA

target: T1, UNK ZnF1-3; assay: nsRBNS (natural sequence RNA bind-n-seq); RBNS binding buffer (assumed for nsRBNS): 25 mM Tris pH 7.5, 150 mM KCl, 3 mM MgCl2, 0.01% Triton X-100, 500 ug/ml BSA, 20 U/ml SUPERase-In, 4 C; UNK is unkempt and MSI1 is Musashi-1; names of the RNAs are library labels; protein concentration not given here; high values mean tight binding

Binder	binding signal [enrichment R]
B1	1.13
B2	1.61
B3	1.27
B4	1.05
B5	3.07
B6	1.03
B7	0.873
B8	2.32
B9	1.6
B10	0.985
B11	0.63
B12	0.656
B13	1.37
B14	1.29
B15	0.421
B16	1.4
B17	1.2
B18	0.64
B19	1.24
B20	1.64
B21	1.21
B22	0.604
